# Measurements taken from PubChem BioAssay (NCATS).
# Inconclusive results are not listed. A number with no mark means an inactive call. Active and inactive are the calls of the source. Calls come from the whole dose curve; as a rule, active = well fitted cell-killing curve with a large enough effect; inconclusive = small, poorly fitted or top-dose-only effect; inactive = no such curve, though single readings can be large or run the other way.
# Assay: qHTS of pediatric cancer cell lines to identify multiple opportunities for drug repurposing: Primary screen for NB1643 cells (AID 1347099); note: nearly all actives have a fitted effect of over 50% in size
# Settings: NB1643 neuroblastoma viability, CellTiter-Glo luminescence, 48 h; series mostly up to 46 µM; activity change, negative = cytotoxic: at the top concentration
# From the text: Drug repurposing or repositioning has been offered as a strategy for drug development in oncology programs. This approach has special potential for childhood cancers and other rare or orphan diseases, where the expected return on new drug development has been a disincentive to pharmaceuticals. […] In this project we exploit the poly-pharmacology of drugs to discover new indications via phenotypic screening of a panel of 19 well-characterized cell lines derived from solid tumors seen in children and adolescents. The goal is to identify approved drugs with previously unrecognized anticancer properties that has the potential to reveal new mechanisms and biological processes involved in carcinogenesis or drug resistance. We employed a titration-based paradigm (quantitative high-throughput screening or qHTS), where all compounds were tested at multiple concentrations for their effect on cell viability. Concentration-response curves (CRCs) were derived directly from the primary screen, and both potency and efficacy values were used to identify compounds with robust bioactivity profiles. We screened the NIH Chemical Genomics Center (NCGC) Pharmaceutical Collection (NPC) and Mechanism Interrogation Plate (MIPE) small molecule collections of approved and investigational compounds against these cell lines; and measured metabolically active cells after 48 hours of compound treatment as a proxy for cell viability. […] Assay Submitter: Nathalia J. Martinez, National Center for Advancing Translational Sciences, National Institutes of Health, Rockville, MD, USA; email: natalia.martinez@nih.gov Shen, M et al. Quantitative high-throughput phenotypic screening of pediatric cancer cell lines identifies multiple opportunities for drug repurposing. Oncotarget 2017 Dec 19;9(4):4758-4772. PMID 29435139.
# The cells were obtained from University of North Carolina (UNC), Pediatric Preclinical Testing Program (PPT), and Coriell Institute (CI). qHTS cell viability assay: Cells were assayed in growth media at a density of 500-1,000 cells/well. Five microliters of cells were dispensed into 1,536-well, white, solid-bottom, TC-treated plates (Greiner Bio One) using a multidrop dispenser and incubated at 37 degrees C, 5% CO2, under a humidified atmosphere for 5 hours. Twenty-three nanoliters of compounds and controls (neutral control DMSO or positive control bortezomib at final concentration of 2.3 µM) were subsequently transferred by Kalypsys pintool. For primary screens, the MIPE collection was tested at 11-point dilutions (final concentrations range from 0.78 nM to 46 µM) and the NPC collection at 8-point dilutions (final concentrations range from 0.59 nM to 46 µM). Compounds tested in follow-up screens were assayed at 11-point dilutions. Cells were incubated for 48 hours, followed by addition of 3 µL of CellTiter-Glo (Promega). After a 15 min incubation at room temperature, samples were analyzed for luminescence intensity using a ViewLux High-throughput CCD imager equipped with clear filters.
# Potency is the fitted concentration of half-maximal effect.
SMILES,"activity change, negative = cytotoxic",Potency
CC(NCCc1ccc(O)cc1)C(O)c1ccc(O)cc1 (stereo not given),3.89%,
OC[C@H]1O[C@@H](Oc2ccc(O)cc2)[C@H](O)[C@@H](O)[C@H]1O,-8.37%,
N[C@@H](CC(=O)N1CCn2c(nnc2C(F)(F)F)C1)Cc1cc(F)c(F)cc1F,,11.8 µM (active)
CCCCC(C=O)NC(=O)C(CC(C)C)NC(=O)OCc1ccccc1 (stereo not given),,26.4 µM (active)
CN1[C@H]2CC[C@H]1CC(OC(=O)c1c[nH]c3ccccc13)C2 (stereo not given in full),,23.5 µM (active)
CCN1CCN(c2ccc(Nc3cc(N(C)C(=O)Nc4c(Cl)c(OC)cc(OC)c4Cl)ncn3)cc2)CC1,-12.9%,
CCC(=O)OCC(=O)[C@@]1(OC(=O)CC)[C@@H](C)C[C@@H]2[C@H]3CCC4=CC(=O)C=C[C@]4(C)[C@@]3(F)[C@@H](O)C[C@@]21C,,2.35 µM (active)
COc1ccc(-c2oc3c(CC=C(C)C)c(O)cc(O)c3c(=O)c2O)cc1,,14.8 µM (active)
Cc1nc2c([nH]1)CCN(C(=O)c1ccc(NC(=O)c3ccccc3-c3ccccc3)cc1)c1ccccc1-2,16.6%,
O=C(CO)N1CCC(c2[nH]nc(-c3ccc(Cl)cc3)c2-c2ccncn2)CC1,-1.62%,
O=C1CN2Cc3c(ccc(Cl)c3Cl)N=C2N1,-10.7%,
CNC1CCC(N(Cc2cccc(-c3ccncc3)c2)C(=O)c2sc3ccccc3c2Cl)CC1 (stereo not given),,20.9 µM (active)
C[C@@H](O)[C@H]1C(=O)N2C(C(=O)OCOC(=O)C(C)(C)C)=C(SC3CN(C4=NCCS4)C3)[C@H](C)[C@H]12,-3.95%,
CO[C@H]1C=CO[C@@]2(C)Oc3c(C)c(O)c4c(O)c(c(C=NN5CCN(C)CC5)c(O)c4c3C2=O)NC(=O)C(C)=CC=C[C@H](C)[C@H](O)[C@@H](C)[C@@H](O)[C@@H](C)[C@H](OC(C)=O)[C@H]1C,22.3% [at 9.22 µM],
CC[C@H](C)n1cc(C)c2c(C(=O)NCc3c(C)cc(C)[nH]c3=O)cc(-c3ccc(N4CCNCC4)nc3)cc21,,1.66 µM (active)
O=C1C(c2c(O)[nH]c3ccccc23)=Nc2ccccc21,12.6%,
O=C1NC(=O)C(=Cc2ccc(-c3ccc(F)cc3O)o2)S1,37.7%,
O=C1NC(=O)C(c2cnc3ccccn23)=C1c1cn2c3c(cccc13)CN(C(=O)N1CCOCC1)CC2,,20.9 µM (active)
Oc1ccc(C=Cc2cc(O)cc(O)c2)cc1,,20.9 µM (active)
COc1nccc(-c2c(-c3ccc(F)cc3)ncn2C2CCNCC2)n1,-21.2%,

SMILES,"activity change, negative = cytotoxic",Potency
CC(C)(OCc1nn(Cc2ccccc2)c2ccccc12)C(=O)O,-4.49%,
CN1CCc2c(n(Cc3ccc(C(=O)NO)cc3)c3ccccc23)C1,,11.8 µM (active)
O=C(CC12CC3CC(CC(C3)C1)C2)Nc1cccc2nc(NCCNCCO)ccc12,,13.2 µM (active)
COc1cc([C@@H]2c3cc4c(cc3[C@@H](O[C@@H]3O[C@@H]5CO[C@@H](C)O[C@@H]5[C@H](O)[C@@H]3O)[C@H]3COC(=O)[C@H]23)OCO4)cc(OC)c1O,,0.662 µM (active)
O=C(O)C1=NC(C(=O)O)CC(C=CN2c3cc(O)c(OC4OC(CO)C(O)C(O)C4O)cc3CC2C(=O)O)=C1 (stereo not given),17.3%,
CC=C1C2C=C(C)CC1(N)c1ccc(=O)[nH]c1C2 (stereo not given),6.55%,
CCOC(=O)N1c2ccc(C(F)(F)F)cc2[C@@H](N(Cc2cc(C(F)(F)F)cc(C(F)(F)F)c2)C(=O)OC)C[C@H]1CC,-14.5%,
O=C1CCCC(=O)C1C(=O)c1ccc(C(F)(F)F)cc1[N+](=O)[O-],-7.59%,
CC(=O)N1CCN(c2ccc(OCc3nn(C)c(C)c3-c3cccc4c(CCCOc5cc(C)c(Cl)c(C)c5)c(C(=O)O)n(Cc5cccnc5)c34)cc2)CC1,,18.7 µM (active)
CC(=O)Nc1cccc(-n2c(=O)n(C3CC3)c(=O)c3c(Nc4ccc(I)cc4F)n(C)c(=O)c(C)c32)c1,,18.7 µM (active)
OC[C@H]1O[C@@H](OCCc2ccc(O)cc2)[C@H](O)[C@@H](O)[C@H]1O,-13%,
COc1cc([C@H]2Oc3cc([C@H]4Oc5cc(O)cc(O)c5C(=O)[C@H]4O)ccc3O[C@H]2CO)ccc1O,,23.5 µM (active)
CC(O)=C(C#N)C(=O)Nc1ccc(C(F)(F)F)cc1,,23.5 µM (active)
CN1N=C(N)c2cn([C@@H]3O[C@H](COP(=O)(O)O)[C@@H](O)[C@@H]3O)c3ncnc1c23,,16.6 µM (active)
O=C(O)C1=CC(O)C(O)[C@H](O)C1 (stereo not given in full),10.5%,
NC(=O)c1noc([C@H](CCCC2CCCCC2)CC(=O)NO)n1,,18.7 µM (active)
CCN1C[C@H](C)n2c(c(O)c3c(=O)n(Cc4ccc(F)c(Cl)c4)nc(C(=O)NC)c32)C1=O,-1.72%,
N#CC(=C1Nc2ccccc2S1)c1ccnc(OCc2ccc(CN3CCOCC3)cc2)n1,,0.0526 µM (active)
O=C(O)C1=CO[C@@H](O[C@@H]2O[C@H](CO)[C@H](O)[C@H](O)[C@H]2O)[C@@H]2C(CO)=CC[C@H]12,26.2%,
C[C@H](c1ccc(F)cc1CCCC(=O)O)N(c1cc(F)ccc1F)S(=O)(=O)c1ccc(Cl)cc1,,14.8 µM (active)
